Source: PubChem BioAssay AID1159580 (chemical genetic matrix, 2015)
Several values for one entry are separate records, joined by “and”; a condition that tells them apart may be missing. Equal values may be shown once. Out of some 5,500 compounds screened, about 2,000 (36%) were called active. About 18% were inconclusive and are not listed. Cut-off read from the data, not from the text of the source: active = normalized growth mostly below about 0.91 (no sharp cut-off); inconclusive = no clear call, values can overlap the other calls; inactive = mostly above about 0.92. This is one part of the list.

Test: chemical genetic growth profiling, strain panel (AID 1159580);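 note: tested at 20 µM; growth read once vehicle control cultures reached saturation at 30 °C; 1 = growth at the plate median or of vehicle wells; lower values mean less growth of the strain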
Settings: S. cerevisiae deletion strains, growth OD

Measured: normalized growth

O=C(Oc1ccccc1C(=O)O)c1ccccc1O
inactive: locus YAL013W, strain DEP1, active compounds read low 0.985 | locus YAL021C, strain ccr4, active compounds read low 1 | locus YAL026C, strain drs2, active compounds read low 0.982 | locus YAL030W, strain snc1, active compounds read low 0.979 | locus YBL061C, strain skt5, active compounds read low 0.973 | locus YBR009C, strain hhf1, active compounds read low 1.01 | locus YBR021W, strain FUR4, active compounds read low 1 | locus YBR023C, strain chs3, active compounds read low 1 | locus YBR171W, strain sec66, active compounds read low 0.941 | locus YBR229C, strain ROT2, active compounds read low 0.955 | locus YBR231C, strain swc5, active compounds read low 0.984 | locus YBR279W, strain paf1, active compounds read low 1 | locus YCL011C, strain gbp2, active compounds read low 0.975 | locus YCL016C, strain dcc1, active compounds read low 1 | locus YCL029C, strain bik1, active compounds read low 0.985 | locus YCL069W, strain vba3, active compounds read low 0.986 | locus YCR088W, strain abp1, active compounds read low 0.972 | locus YDL005C, strain med2, active compounds read low 0.944 | locus YDL035C, strain GPR1, active compounds read low 0.964 | locus YDL040C, strain nat1, active compounds read low 0.982 | locus YDL074C, strain BRE1, active compounds read low 0.974 | locus YDL101C, strain DUN1, active compounds read low 0.98 | locus YDL185W, strain tfp1, active compounds read low 0.961 | locus YDL192W, strain arf1, active compounds read low 0.977 | locus YDR001C, strain nth1, active compounds read low 0.953 | locus YDR069C, strain doa4, active compounds read low 0.971 | locus YDR101C, strain arx1, active compounds read low 0.944 | locus YDR137W, strain rgp1, active compounds read low 0.972 | locus YDR159W, strain sac3, active compounds read low 0.978 | locus YDR162C, strain NBP2, active compounds read low 0.97 | locus YDR195W, strain ref2 0.897 | locus YDR297W, strain sur2, active compounds read low 0.997 | locus YDR318W, strain mcm21, active compounds read low 1 | locus YDR334W, strain swr1, active compounds read low 0.942 | locus YDR335W, strain msn5, active compounds read low 0.975 | locus YDR388W, active compounds read low 0.976 | locus YDR392W, strain spt3, active compounds read low 1 | locus YDR502C, strain sam2, active compounds read low 0.996 | locus YEL003W, strain gim4, active compounds read low 0.979 | locus YEL037C, strain rad23, active compounds read low 0.965 | locus YEL061C, strain CIN8 (second series), active compounds read low 0.978 | locus YEL061C, strain CIN8, active compounds read low 0.984 | locus YER015W, strain faa2, active compounds read low 0.989 | locus YER016W, strain bim1, active compounds read low 1 | locus YER110C, active compounds read low 0.983 | locus YER111C, strain swi4, active compounds read low 0.95 | locus YER155C, strain BEM2 (second series), active compounds read low 0.99 | locus YER155C, strain BEM2, active compounds read low 0.997 | locus YER167W, strain BCK2, active compounds read low 1 | locus YFR010W, strain ubp6, active compounds read low 0.966 | locus YGL078C, strain dbp3, active compounds read low 1.01 | locus YGL086W, strain mad1, active compounds read low 0.976 | locus YGL167C, strain pmr1, active compounds read low 0.937 | locus YGL173C, strain kem1, active compounds read low 0.979 | locus YGL227W, strain vid30, active compounds read low 0.98 | locus YGL240W, strain doc1, active compounds read low 0.985 | locus YGL248W, strain PDE1, active compounds read low 0.99 | locus YGL253W, strain hxk2, active compounds read low 0.968 | locus YGR135W, strain pre9, active compounds read low 1.06 | locus YGR252W, strain gcn5, active compounds read low 1.09 | locus YHR013C, strain ard1, active compounds read low 0.963 | locus YHR027C, strain rpn1, active compounds read low 0.985 | locus YHR030C, strain SLT2, active compounds read low 0.977 and 1 | locus YHR079C, strain IRE1 (second series), active compounds read low 0.98 | locus YHR079C, strain IRE1, active compounds read low 0.987 | locus YHR094C, strain hxt1, active compounds read low 0.977 | locus YHR129C, strain ARP1, active compounds read low 0.955 | locus YHR142W, strain chs7, active compounds read low 0.982 | locus YHR200W, strain rpn10, active compounds read low 0.987 | locus YIL066C, strain RNR3, active compounds read low 0.971 | locus YIL073C, strain SPO22, active compounds read low 1.03 | locus YIL125W, strain kgd1, active compounds read low 0.992 | locus YIR030C, strain dcg1, active compounds read low 0.992 | locus YJL092W, strain hpr5, active compounds read low 0.961 | locus YJL095W, strain BCK1 (second series), active compounds read low 0.972 | locus YJL095W, strain BCK1, active compounds read low 1.02 and 0.96 | locus YJL115W, strain asf1, active compounds read low 0.956 | locus YJL129C, strain trk1, active compounds read low 0.955 | locus YJL134W, strain LCB3, active compounds read low 0.985 | locus YJL154C, strain vps35, active compounds read low 0.933 | locus YJL164C, strain tpk1, active compounds read low 1.01 | locus YJL166W, strain qcr8, active compounds read low 0.964 | locus YJL168C, strain set2, active compounds read low 0.988 | locus YJL187C, strain SWE1 (second series), active compounds read low 0.966 | locus YJR043C, strain POL32, active compounds read low 0.975 | locus YJR066W, strain TOR1, active compounds read low 0.937 | locus YJR075W, strain HOC1, active compounds read low 0.978 | locus YKL009W, strain mrt4, active compounds read low 0.971 | locus YKL068W, active compounds read low 0.978 | locus YKL085W, strain MDH1 (second series), active compounds read low 0.998 | locus YKL085W, strain MDH1, active compounds read low 0.998 | locus YKL160W, strain elf1, active compounds read low 0.969 | locus YKR001C, strain vps1, active compounds read low 0.986 | locus YKR026C, strain gcn3, active compounds read low 0.923 | locus YKR091W, strain srl3, active compounds read low 0.984 | locus YLL001W, strain dnm1, active compounds read low 0.944 | locus YLL026W, active compounds read low 1 | locus YLL041C, strain sdh2, active compounds read low 0.968 | locus YLR027C, strain aat2, active compounds read low 0.984 | locus YLR039C, strain RIC1, active compounds read low 0.991 | locus YLR058C, strain SHM2, active compounds read low 0.971 | locus YLR102C, strain apc9, active compounds read low 0.993 | locus YLR113W, strain HOG1, active compounds read low 0.906 | locus YLR221C, strain rsa3, active compounds read low 1 | locus YLR258W, strain gsy2, active compounds read low 0.974 | locus YLR262C, strain YPT6 (second series), active compounds read low 0.925 | locus YLR262C, strain YPT6, active compounds read low 0.908 | locus YLR268W, strain sec22, active compounds read low 0.978 | locus YLR320W, strain mms22, active compounds read low 1 | locus YLR330W, strain CHS5, active compounds read low 0.988 | locus YLR342W, strain FKS1 (second series), active compounds read low 1 | locus YLR342W, strain FKS1, active compounds read low 0.979 | locus YLR357W, strain rsc2, active compounds read low 0.958 | locus YLR370C, strain arc18, active compounds read low 0.986 | locus YLR371W, strain rom2, active compounds read low 0.998 | locus YLR384C, strain iki3, active compounds read low 0.967 | locus YLR418C, strain cdc73, active compounds read low 1.03 | locus YML016C, strain PPZ1, active compounds read low 0.987 | locus YML032C, strain rad52, active compounds read low 0.976 | locus YML120C, strain ndi1, active compounds read low 0.967 | locus YML124C, strain tub3, active compounds read low 0.992 | locus YMR058W, strain fet3, active compounds read low 0.995 | locus YMR078C, strain ctf18, active compounds read low 0.988 | locus YMR125W, strain sto1, active compounds read low 0.93 | locus YMR129W, active compounds read low 0.968 | locus YMR205C, strain PFK2, active compounds read low 0.96 | locus YMR223W, strain ubp8, active compounds read low 1.02 | locus YMR231W, strain pep5, active compounds read low 0.956 | locus YMR307W, strain GAS1, active compounds read low 0.999 | locus YNL067W, strain RPL9B, active compounds read low 0.98 | locus YNL071W, strain lat1, active compounds read low 0.971 | locus YNL153C, strain GIM3, active compounds read low 0.982 | locus YNL183C, strain NPR1, active compounds read low 0.921 | locus YNL209W, strain ssb2, active compounds read low 0.981 | locus YNL233W, strain BNI4, active compounds read low 0.988 | locus YNL248C, strain rpa49, active compounds read low 0.997 | locus YNL250W, strain rad50, active compounds read low 0.995 | locus YNL271C, strain bni1, active compounds read low 0.993 | locus YNL298W, strain CLA4, active compounds read low 1.01 | locus YNL307C, strain MCK1, active compounds read low 0.986 | locus YNL322C, strain KRE1 (second series), active compounds read low 0.963 | locus YNR049C, strain mso1, active compounds read low 0.967 | locus YNR052C, strain pop2, active compounds read low 0.988 | locus YOL006C, strain TOP1, active compounds read low 1.02 | locus YOL012C, strain htz1 0.938 | locus YOL147C, strain pex11, active compounds read low 0.993 | locus YOR001W, strain rrp6, active compounds read low 0.984 | locus YOR061W, strain CKA2, active compounds read low 0.972 | locus YOR069W, strain VPS5, active compounds read low 0.986 | locus YOR070C, strain gyp1, active compounds read low 0.994 | locus YOR080W, strain dia2, active compounds read low 0.963 | locus YOR083W, strain WHI5, active compounds read low 0.996 | locus YOR106W, strain vam3, active compounds read low 0.958 | locus YOR136W, strain idh2, active compounds read low 0.982 | locus YOR144C, strain elg1, active compounds read low 0.984 | locus YOR184W, strain ser1, active compounds read low 0.986 | locus YOR231W, strain MKK1, active compounds read low 0.959 | locus YOR265W, strain rbl2, active compounds read low 0.98 | locus YOR270C, strain vph1, active compounds read low 0.931 | locus YOR290C, strain snf2, active compounds read low 1 | locus YOR316C, strain cot1, active compounds read low 0.97 | locus YPL051W, strain arl3, active compounds read low 0.993 | locus YPL055C, strain LGE1, active compounds read low 0.992 | locus YPL078C, strain atp4, active compounds read low 0.962 | locus YPL106C, strain sse1, active compounds read low 0.99 | locus YPL240C, strain hsp82, active compounds read low 0.982 | locus YPL256C, strain CLN2, active compounds read low 0.98 | locus YPR119W, strain clb2, active compounds read low 0.985 | locus YPR141C, strain kar3, active compounds read low 0.979 | locus YPR163C, strain tif3, active compounds read low 0.986 | locus YPR167C, strain met16, active compounds read low 0.998 | strain wtn01, active compounds read low 1.02
